Source: publication PMC5540273 (PLoS ONE, 2017)
Read-outs that look alike come from different tables or passages of the source.

Legend:
BMX = settings: concentration: 1 μM,replicates: in singlicate; n = 1
BRAF = settings: concentration: 1 μM,replicates: in singlicate; n = 1
BRK = system: T1, BRK; settings: concentration: 1 μM,replicates: in singlicate; n = 1
T1 construct: gene PTK6

BRSK1 = settings: concentration: 1 μM,replicates: in singlicate; n = 1
BRSK2 = settings: concentration: 1 μM,replicates: in singlicate; n = 1
BTK = settings: n = 1
BUB1 = settings: concentration: 1 μM,replicates: in singlicate; n = 1
CAMK1B = settings: concentration: 1 μM,replicates: in singlicate; n = 1
CAMK1D = settings: concentration: 1 μM,replicates: in singlicate; n = 1
CAMK1G = settings: concentration: 1 μM,replicates: in singlicate; n = 1
[1] = concentration: 1 μM,replicates: in singlicate
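Also: KINOMEscan kinase panel screen.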

SMILES	%Inh (BMX)	%Inh (BRAF)	%Inh (BRK)	%Inh (BRSK1)	%Inh (BRSK2)	%Inh (BTK; [1])	%Inh (BUB1)	%Inh (CAMK1B)	%Inh (CAMK1D)	%Inh (CAMK1G)	%Inh (BTK; 1 µM)
N#Cc1cccc(C(=O)NC2CCN(c3ccnc(Nc4ccc(F)cc4)n3)C2)c1 (stereo not shown) [GSK1379708]	6%	0%	16%	0%	0%	0%	31%	0%	5%	0%	–
CS(=O)(=O)Nc1ccc(-c2ccnc3[nH]ccc23)cc1 [GSK993273]	0%	0%	0%	8%	0%	0%	35%	27%	38%	30%	–
Cn1ccc2ncnc(Oc3ccc(NC(=O)Nc4cnn(C(C)(C)C)c4)c(Cl)c3)c21	0%	77%	0%	0%	12%	0%	0%	9%	0%	0%	–
CSc1nccc(-c2c(-c3ccc(F)cc3)ncn2CCCN2CCOCC2)n1.Cl [SB-217146]	0%	4%	0%	0%	0%	0%	14%	0%	12%	0%	–
Cn1ccc2ncnc(Oc3ccc(NC(=O)Nc4cncc(C(F)(F)F)c4)c(Cl)c3)c21	0%	52%	0%	0%	0%	0%	0%	0%	0%	0%	–
COc1cccc(C2=C(Nc3cccc(Cl)c3)C(=O)NC2=O)c1 [SB-341556]	24%	0%	19%	11%	2%	0%	23%	29%	36%	0%	–
C[C@@H]1CNc2c(sc3ccc4nc(-c5ccncc5)ccc4c23)C(=O)N1	0%	0%	0%	64%	59%	0%	77%	0%	25%	0%	–
CC(=O)Nc1ccc(-c2cc3ncnc(SCC(=O)O)c3s2)cc1	0%	4%	0%	28%	3%	0%	47%	0%	0%	19%	–
COc1cc2c(Nc3ccc(NC(=O)c4ccccc4)cc3)ncnc2cc1OCCCN1CCOCC1 [GSK301329]	7%	0%	77%	20%	0%	0%	10%	9%	35%	9%	–
COc1cc2nccc(Nc3ccc(Oc4ccccc4)cc3)c2cc1OC.Cl [GI261656]	36%	0%	96.1%	0%	0%	93.3%	31%	23%	2%	0%	–
CC(C(=O)NC1CCN(c2ccnc(Nc3ccc(F)cc3)n2)C1)c1ccc(Cl)cc1 (stereo not shown) [GSK1379713]	0%	0%	0%	5%	0%	0%	18%	37%	8%	13%	–
Cl.Nc1n[nH]c2cc(-c3ccccn3)ccc12 [GSK2189892]	12%	0%	32%	0%	0%	0%	0%	0%	25%	0%	–
CNC(=O)c1ccccc1Nc1nc(Nc2cccc(CS(C)(=O)=O)c2)ncc1C.O=CO [GSK1520489]	97.2%	59%	99.7%	65%	79%	95.4%	88%	14%	40%	29%	–
Cc1n[nH]c2cc(Nc3ccnc(Nc4cccc(CN5CCOCC5)c4)n3)ccc12 [GW682569]	11%	0%	47%	0%	0%	60%	36%	37%	26%	1%	–
Cc1cccc(-c2nc(Nc3ccncc3)c3sccc3n2)n1 [GW869641]	11%	36%	6%	0%	7%	58%	54%	16%	24%	7%	–
CCNCC(Cc1ccccc1)NC(=O)c1cc(Br)c(-c2ccnc3[nH]ccc23)s1.Cl.Cl (stereo not shown) [GSK1383280]	3%	0%	34%	0%	0%	0%	31%	28%	32%	11%	–
O=C1NCCc2[nH]c(-c3ccncc3)cc21	35%	0%	0%	0%	6%	0%	20%	1%	11%	0%	–

SMILES	%Inh (BMX)	%Inh (BRAF)	%Inh (BRK)	%Inh (BRSK1)	%Inh (BRSK2)	%Inh (BTK; [1])	%Inh (BUB1)	%Inh (CAMK1B)	%Inh (CAMK1D)	%Inh (CAMK1G)	%Inh (BTK; 1 µM)
COC(=O)c1cccc(NC(=O)NC2CCN(c3ccnc(NCc4ccc(F)cc4)n3)CC2)c1 [GSK1379860]	11%	2%	10%	0%	0%	0%	21%	67%	0%	0%	–
C[C@@H]1CCN(C(=O)N2CCCC2)C[C@@H]1N(C)c1ncnc2[nH]ccc12	1%	11%	0%	0%	5%	1%	25%	18%	8%	5%	–
CCN1CCN(CCCC(=O)Nc2n[nH]c3nc(-c4ccc(O)cc4)c(Br)cc23)CC1 [SB-731579]	0%	81%	0%	50%	54%	0%	5%	65%	17%	0%	–
C[C@@H](Oc1cc(-n2cnc3cc(-c4ccncc4)ccc32)sc1C(N)=O)c1ccccc1Cl [GSK479719]	18%	1%	15%	58%	79%	0%	23%	18%	6%	0%	–
O=C(Nc1ccccc1)c1cccc(Oc2ccc3nccn3n2)c1	17%	3%	0%	7%	0%	0%	0%	0%	0%	0%	–
COC(=O)Nc1nc2cc(Oc3ccc(NC(=O)Nc4cc(C(F)(F)F)ccc4Cl)cc3)ccc2[nH]1.Cl [GW697465]	95.2%	41%	12%	0%	0%	7%	67%	0%	13%	0%	–
O=C(Nc1cccc(C(F)(F)F)c1)c1cccc(Oc2ccc3nccn3n2)c1	8%	76%	4%	31%	100%	0%	12%	0%	3%	0%	–
O=C(Nc1cccc(Oc2ccc3nccn3n2)c1)Nc1cccc(C(F)(F)F)c1	0%	88%	0%	5%	13%	0%	7%	0%	12%	0%	–
O=C(Nc1ccc(Oc2ccc3nc(NC(=O)C4CC4)cn3n2)c(F)c1)c1cccn(-c2ccccc2)c1=O	46%	41%	72%	3%	5%	0%	0%	0%	14%	0%	–
Cn1cc(-c2cccc3c(N)c(C(N)=O)nnc23)cn1	15%	30%	8%	11%	18%	–	32%	0%	29%	7%	86%
CC(C)S(=O)(=O)N1CCN(Cc2ccc3c(c2)nc(NC(=O)c2ccsc2)n3C[C@H](O)c2ccccc2)CC1 [GW635815]	10%	0%	8%	0%	0%	0%	13%	0%	12%	19%	–
Cc1ccc(CC(=O)N2CCc3cc(-c4cn(C)c5ncnc(N)c45)ccc32)cc1 [GSK2634758]	12%	0%	78%	2%	0%	15%	12%	0%	19%	23%	–
NC(=O)Nc1sc(-c2ccc(F)cc2)cc1C(N)=O [GW789449]	0%	8%	0%	2%	0%	62%	20%	34%	43%	0%	–
CC(=O)c1c(-c2ccncc2)[nH]c(-c2ccncc2)c1C [GW493036]	0%	19%	3%	0%	0%	7%	84%	0%	20%	0%	–
c1ccc(Oc2ccc(Nc3ccnc4ccc(-c5ccccn5)cc34)cc2)cc1 [GW407034]	44%	13%	81%	12%	0%	61%	12%	5%	0%	5%	–
COc1cc2ncn(-c3cc(OCC4CCCCC4)c(C(N)=O)s3)c2cc1OC [GSK204559]	10%	0%	8%	30%	45%	0%	17%	6%	16%	11%	–
COC(=O)c1cccc(NC(=O)NC2CCN(c3ccnc(Nc4cc(OC)c(OC)c(OC)c4)n3)C2)c1 (stereo not shown) [GSK1379767]	30%	0%	8%	0%	0%	37%	48%	38%	14%	0%	–
